Only some compounds are listed: those with a hit (about 3% of all), similar ones and a draw of the others.
VDR inhibitor: inhibitors of human vitamin D receptor; P11473; VDR-SRC2-3 peptide fluorescence polarization, 2 h; Potency, µM, for the others: max response, negative = inhibition, most hits filed as inhibitors; hit rate 0.93% among 400,000
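Measured by FP: displacement of SRC2-3 coactivator peptide from VDR by library compounds, following a two-hour ambient incubation.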
PLK1 PBD block: inhibitors of human PLK1 polo-box domain binding. Potency, µM, for the others: max response, negative = inhibition, hits mostly inhibitors. AID 720504. Plk1 PBD binding of FITC phosphopeptide, fluorescence polarization. hit rate 2.8% among 360,000; note: series mostly up to about 57 µM; nearly all actives have a fitted effect of over 65% in size
ALOX12 inh: blocks human arachidonate 12S-lipoxygenase; P18054; purified 12hLO, xylenol orange hydroperoxide absorbance; Potency, µM (highest dose often 108 µM), without a hit: at the highest dose activity change, negative = inhibition, usual class: inhibitors; hit rate 1.1% among 580,000; AID 1671190
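Hydroperoxide product was detected by ferrous iron/xylenol orange as the 573 to 405 nm absorbance ratio. Arachidonic acid at 40 uM (final) was turned over for 30 min at room temperature by 150 nM human 12hLO, pH 7.0 Hepes buffer, after 15 min compound preincubation.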
GCN5L2 inh: inhibitors of human GCN5L2 histone acetyltransferase; hit rate 0.21% among 390,000; Q92830; GCN5L2 HAT assay, ThioGlo1 CoA-SH fluorescence; Potency, µM (highest dose often 58.9 µM), without a hit: at the highest dose activity change, negative = inhibition, hits mostly inhibitors
Target sequence (Q92830 whole entry, looked up): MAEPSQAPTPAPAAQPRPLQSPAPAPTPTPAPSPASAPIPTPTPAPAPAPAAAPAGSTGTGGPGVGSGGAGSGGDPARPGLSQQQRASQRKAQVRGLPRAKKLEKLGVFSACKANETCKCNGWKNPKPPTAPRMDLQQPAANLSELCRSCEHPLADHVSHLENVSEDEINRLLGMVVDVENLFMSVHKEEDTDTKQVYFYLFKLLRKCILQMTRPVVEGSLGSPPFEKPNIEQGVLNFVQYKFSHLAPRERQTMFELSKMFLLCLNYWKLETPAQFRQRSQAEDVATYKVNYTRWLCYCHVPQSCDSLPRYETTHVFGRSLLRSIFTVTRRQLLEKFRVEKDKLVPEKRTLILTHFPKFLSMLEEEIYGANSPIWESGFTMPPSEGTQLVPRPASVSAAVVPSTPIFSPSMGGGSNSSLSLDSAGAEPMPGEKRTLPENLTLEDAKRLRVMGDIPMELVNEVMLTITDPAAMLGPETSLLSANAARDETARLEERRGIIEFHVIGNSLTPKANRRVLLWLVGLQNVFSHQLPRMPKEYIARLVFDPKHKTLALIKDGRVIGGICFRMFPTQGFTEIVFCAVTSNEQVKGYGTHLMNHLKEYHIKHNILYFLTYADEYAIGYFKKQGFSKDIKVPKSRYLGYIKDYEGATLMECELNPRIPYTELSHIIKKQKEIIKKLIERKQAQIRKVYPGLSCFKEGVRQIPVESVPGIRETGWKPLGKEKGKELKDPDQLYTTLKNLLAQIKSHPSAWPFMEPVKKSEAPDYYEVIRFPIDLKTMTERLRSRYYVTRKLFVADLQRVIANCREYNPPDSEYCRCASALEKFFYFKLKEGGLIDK
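Free CoA generated was detected with ThioGlo1 (50uM) fluorescence at Ex340nm/Em540nm, read immediately and after 20 min at room temperature. Enzyme, 20 nM in HEPES pH 7.5 buffer, saw compounds 15 min before adding 75uM H3(1-25) peptide and 70uM acetyl-CoA.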
TbPYK confirm: Trypanosoma brucei pyruvate kinase inhibition, cherry-pick confirmation. shares compounds with PLK1 PBD block. Potency, µM (series often up to 76.9 µM), for inactives: at the highest dose activity change, negative = inhibition, actives largely listed as inhibitors. recombinant TbPYK, Kinase-Glo ATP luminescence. hit rate 67% among 890; note: nearly all actives have a fitted effect of over 70% in size
TbPYK ADP-Glo: orthogonal confirmation of Trypanosoma brucei pyruvate kinase inhibitors. hit rate 62% among 890. AID 720584. recombinant TbPYK, ADP-Glo luminescence, 60 min. Potency, µM (top dose mostly 76.9 µM), for inactives: top-dose activity change, negative = inhibition, actives largely listed as inhibitors. shares compounds with PLK1 PBD block; note: nearly all actives have a fitted effect of over 75% in size
Numbers without * were called inactive; u = inconclusive; x = no result given; [ ] = another dose, or the depositor's remark. Calls come from the whole dose curve; as a rule, active = well fitted curve in the direction sought with a large enough effect; inconclusive = small, poorly fitted or top-dose-only effect, or another doubt; inactive = no such curve, though single readings can be large; an effect the other way counts as inactive or inconclusive. % is set by controls: 0 for no effect and ±100 for the full control effect; potency is the fitted concentration of half-maximal effect.

SMILES	VDR inhibitor	PLK1 PBD block	ALOX12 inh	GCN5L2 inh	TbPYK confirm	TbPYK ADP-Glo
Cc1ccc(CN(C)C(=O)c2ccccc2Oc2ccccc2)o1	u	-26%	-10%	-7%	20µM*	25µM*
Cn1c(NC(=O)c2ccco2)c(-c2cccc(C(F)(F)F)c2)c(=O)c2ccccc21	x	x	-3%	x	x	x
Cc1cccc(NC2SC(=O)N(c3ccccc3)C2=O)c1 (stereo not given)	-7%	-5%	7%	2%	x	x
O=C1C=CC(=O)N1c1cccc(-c2ccccc2)c1	45µM*	2.7µM*	u	-18%	4µM*	7.9µM*
COc1ccc(-c2csc3ncn(-c4ccc(Cl)cc4)c(=O)c23)cc1OC	x	x	2%	x	x	x
O=C(O)C1OC(Oc2cc3oc(-c4ccccc4)cc(=O)c3c(O)c2O)C(O)C(O)C1O (stereo not given)	-9%	3%	-1%	-11%	2.8µM*	2.8µM*
O=C(CNc1ccccc1)c1ccc([N+](=O)[O-])cc1	u	u	u	-3%	x	x
CCN(CC)C(=O)[C@H]1C[C@H](CC(=O)NC(C)(C)C)C(=O)N2CCc3c([nH]c4cc(-c5ccco5)ccc34)[C@]12C	6%	-8%	u	-8%	x	x
Fc1ccc(Nc2nc(-c3ccccc3)no2)cc1	x	x	2%	x	x	x
CC(=O)N1CCN(c2ccc(NC(=O)c3cccc(OCc4ccccc4)c3)cc2)CC1	-12%	0%	277%	-3%	x	x
CNc1c(NC(=O)c2ccc(Cl)cc2)c(=O)oc2ccccc12	x	x	59%	x	x	x
Clc1nssc1=Nc1nncs1	5.6µM*	2.4µM*	4.5µM*	2.2µM*	2µM*	5µM*
Cc1cc(C)nc(NN2C(=O)/C(=C/c3ccccc3)SC2=S)n1	101%	-27%	-5%	4%	x	x
Cc1ccc(S(=O)(=O)NN=CC=CC=NNS(=O)(=O)c2ccc(C)cc2)cc1	x	u	4µM*	x	32µM*	35µM*
NC(=O)c1sc2nc(N3CCOCC3)c3c(c2c1N)CCCC3	-14%	27µM*	-16%	-2%	11µM*	10µM*
O=c1cc(O)n(-c2ccccc2)c(=S)[nH]1	-22%	3.4µM*	u	1%	u	-21%
COc1cc(OC)c(C2CC(=O)N3CN(c4ccc(C)cc4)CSC3=C2C#N)cc1OC (stereo not given)	45µM*	21µM*	7%	u	1.4µM*	1.3µM*
O=C(c1ccccc1)c1ccc2nc(-c3ccco3)c(-c3ccco3)nc2c1	45µM*	7.5µM*	u	u	u	u
C/C(Cn1nc([N+](=O)[O-])cc1C)=N\NC(=O)COc1c(Cl)cc(Cl)cc1Cl	-7%	-9%	-3%	15%	2%	-3%
Cc1ccc(/C=C/C(=O)Nc2cccc3ncccc23)o1	-7%	u	-24%	-3%	u	u
CCOC(=O)C(=Cc1cc(=O)c(OC)co1)C(=O)OCC	40µM*	24µM*	-7%	-1%	28µM*	u
COc1ccc(N2CSC3=C(C#N)C(c4ccc(OC)c(OC)c4)CC(=O)N3C2)c(OC)c1 (stereo not given)	32µM*	7.5µM*	u	-25%	0.79µM*	5µM*
N#Cc1cccc(N=c2ssnc2Cl)c1	u	1.7µM*	u	6.3µM*	8.9µM*	7.1µM*
COc1cc2c(cc1OC)C(c1ccc([N+](=O)[O-])cc1)NCC2 (stereo not given)	-18%	12%	1%	-3%	-6%	-9%
COc1cccc(CNS(=O)(=O)c2ccc3c(c2)OCC(C(=O)N2CCCCC2)O3)c1 (stereo not given)	x	x	4%	x	x	x
SMILES	VDR inhibitor	PLK1 PBD block	ALOX12 inh	GCN5L2 inh	TbPYK confirm	TbPYK ADP-Glo
COc1ccc(-c2ccc(C#N)c(SCC(=O)Nc3ccccc3Cl)n2)cc1	x	x	-5%	x	x	x
Cn1nc(C(=O)NCCc2cccs2)c2ccccc2c1=O	x	x	6%	x	x	x
C=CCn1c(Oc2ccccc2)nc2c1c(=O)n(C)c(=O)n2C	2%	3%	u	-2%	x	x
CSc1ncc(Cl)c(C(=O)Nc2nnc(SC/C=C/c3ccccc3)s2)n1	-6%	u	2%	-22%	x	x
Cc1ccc(NNS(=O)(=O)c2ccc(C)cc2)cc1	u	3.8µM*	2.8µM*	35µM*	8.9µM*	u
NS(=O)(=O)c1ccc(Cc2ncc(C(F)(F)F)cc2Cl)s1	-8%	1%	-17%	7%	x	x
CCOC(=O)c1ccc(N2C(=O)CC(C(=O)OC)=C2C)cc1	u	u	0%	0%	x	x
Cc1ccccc1-c1nc2cc(NC(=O)c3cccs3)ccc2o1	x	x	15%	x	x	x
c1coc(-c2nc3ccccc3nc2-c2ccco2)c1	u	u	50µM*	-20%	14µM*	18µM*
CCOc1ccc(-n2c(SCc3ccc([N+](=O)[O-])cc3)nnc2-c2ccccc2)cc1	0%	5%	2%	-5%	11µM*	8.9µM*
COc1ccc(C2CC(=O)N3CN(c4ccc(C)c(Cl)c4)CSC3=C2C#N)cc1OC (stereo not given)	22µM*	u	35µM*	u	u	18µM*
COc1cc(N=c2ssnc2Cl)cc(OC)c1	20µM*	1.7µM*	u	22µM*	4µM*	5µM*
Cc1ccc(SCC(=O)N2CCCC2)cc1	-15%	-5%	0%	0%	x	x
CCC1(C)C(C#N)C(=O)NC(=O)C1C#N (stereo not given)	x	x	4%	x	x	x
O=C(O)C(Cc1ccccc1)N1C(=O)C=CC1=O (stereo not given)	x	6.7µM*	-2%	x	18µM*	32µM*
CCOc1ccc2ccccc2c1C=O	x	x	7%	x	x	x
CCCCN(CCCC)C(=O)c1sc2nc(N3CCOCC3)c3c(c2c1N)CCCC3	u	30µM*	22%	-13%	1.6µM*	3.2µM*
Cc1cccc(NC(=O)CN2C(=O)N/C(=C/c3ccc(C)o3)C2=O)c1	u	3%	u	-23%	u	35µM*
Cc1ccc(OCC(O)Cn2c(=N)n(CCN3CCCCC3)c3ccccc32)cc1 (stereo not given)	12%	-10%	-8%	4%	x	x
CCOc1cc(/C=C2\SC(=N)N(c3nccs3)C2=O)ccc1OCCN1CCOCC1	-5%	-10%	-11%	-10%	u	u
O=C1CC(Sc2nnnn2-c2ccccc2)C(=O)N1c1cccc(Cl)c1 (stereo not given)	-5%	u	115%	0%	28µM*	32µM*
CCOC(=O)c1ccc(Nc2nc(-c3cc4cc(Br)ccc4oc3=O)cs2)cc1	x	x	-23%	x	x	x
CCN(CC)c1ccc(/C=C/c2ccc3ccc(OC)cc3[n+]2CC)cc1	11%	-6%	u	-4%	x	x
CC#CCn1cc2c3c(cccc31)[C@H](CC(C)C)N[C@H](C(=O)NC1CC1)C2	x	x	6%[176 µM]	x	x	x
COCCn1c(C)cc(C(=O)COC(=O)c2ccc3ncsc3c2)c1C	-11%	2.4µM*	0%	-19%	-1%	0%
CN(C)c1ccc(C(=S)N2CCN(c3ccccc3)CC2)cc1	13%	-5%	17%	-7%	x	x
